Results published in PubChem BioAssay (NCATS).
Results filed as inconclusive are left out. A number with no mark means an inactive call. Active and inactive are the calls of the source. The call rests on the fitted dose curve; in most records, active means well fitted inhibition curve with a large enough effect; inconclusive means small, poorly fitted or top-dose-only effect; inactive means flat fitted curve, though single readings scatter.

System: WaGa
Experiment: qHTS assay to identify novel small-molecules to repurpose for Merkel cell carcinoma treatment (AID 1296009); further: nearly all actives have a fitted effect of over 60% in size
Conditions: MCC and control cell lines, CellTiter-Glo viability, 72 h; series mostly up to 46 µM; activity change, negative = cytotoxicity: at the top concentration
Procedure, shortened: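 72 hr, 37 degree celsius; NPC 8-pt / MIPE 11-pt dose response; compound pinned in DMSO; CellTiter-Glo, 10 min RT, luminescence; normalized to no-cell and DMSO controls.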
On the % scale 0 is the no-effect control and ±100 the full control effect; potency means the concentration at half of the fitted maximal effect.

| Structure (SMILES) | activity change, negative = cytotoxicity | Potency |
| --- | --- | --- |
| CC(C)(C)c1cc(C=C(C#N)C#N)cc(Br)c1O | 7.02% | – |
| CC(C)(C)[C@]1(O)C[C@@H]2OC(=O)C[C@@]23C(=O)O[C@@H]2OC(=O)[C@H](O)C213 (stereo partly specified) | -1.88% | – |
| CC(=CCCC1=CCC(C2=CC(=O)OC2O)OC1O)CCC1=C(C)CCCC1(C)C (stereo unspecified) | 6.51% | – |
| CC(O)=C(C#N)C(=O)Nc1cc(Br)ccc1Br | -6.15% | – |
| CC[C@H]1C=CC=CC[C@@H](C)[C@H](O)[C@@](C)(O)C(=O)[C@@H](C)[C@H](O)[C@@H](C)C(=O)[C@@H](C)[C@H](O)[C@@H](C)C=CC(=O)O[C@@H]2[C@@H](C)[C@H](CC1)O[C@]1(CC[C@H](C)[C@H](C[C@@H](C)O)O1)[C@H]2C | – | 662 nM (active) |
| COc1cc([C@@H]2c3cc4c(cc3[C@@H](O)C3COC(=O)C32)OCO4)cc(OC)c1O (stereo partly specified) | – | 52.6 nM (active) |
| CC1=NN=C(c2ccc(N)cc2)c2cc3c(cc2C1)OCO3 | -2.48% | – |
| C[C@]12CCC(=O)C(O)=C1CC[C@@H]1[C@H]3CCC(=O)[C@@]3(C)CC[C@@H]12 | -4.37% | – |
| COC(=O)[C@@H](N)CCCN=C(N)N[N+](=O)[O-] | 4.15% | – |
| COCC1(CO)C(=O)C2CCN1CC2 (stereo unspecified) | – | 1320 nM (active) |
| Cc1nc(-c2ccc(-c3ccc(C(=O)N4CCc5cc6c(cc54)C4(CCN(C)CC4)CO6)cc3)c(C)c2)no1 | 0.39% | – |
| COc1cccc2c1[C@]13CCN(CC4CC4)[C@H](C2)[C@]1(OC)CCC(=O)C3 | 5.81% | – |
| COc1ccc2c(c1)[C@]13CCCCC1C(C2)N(C)CC3 (stereo partly specified) | 1.45% | – |
| c1cc2c(cc1[C@H]1OC[C@H]3[C@H]1CO[C@H]3c1ccc3c(c1)OCO3)OCO2 | 10.7% | – |
| C#C[C@]1(O)C=C[C@@H]2[C@@H]3CCC4=CC(=O)CC[C@@H]4[C@H]3CC[C@@]21CC | 5.66% | – |
| C[C@H]([C@H](O)CCC(C)(C)O)[C@H]1CC[C@@]2(O)C3=CC(=O)[C@@H]4C[C@@H](O)[C@@H](O)C[C@]4(C)[C@@H]3CC[C@]12C | -2.23% | – |
| C=CCON=C(C[C@H]1O[C@@H]2O[C@]3(C)CC[C@@H]4[C@H](C)CC[C@@H]([C@H]1C)[C@@]24OO3)[C@H]1O[C@@H]2O[C@]3(C)CC[C@H]4[C@H](C)CC[C@@H]([C@@H]1C)[C@@]24OO3 | – | 1050 nM (active) |
| CCCC[N+]1(C)[C@H]2CC(OC(=O)[C@H](CO)c3ccccc3)C[C@H]1[C@H]1O[C@H]12 (stereo partly specified) | -4.61% | – |
| C[C@@]12OC(=O)[C@]1([C@@H](O)[C@@H]1C=CCCC1)NC(=O)[C@H]2CCCl | – | 662 nM (active) |
| C[C@@H]1O[C@@H](O[C@@H]2C=C3CC[C@@H]4[C@@H](CC[C@]5(C)[C@H](c6ccc(=O)oc6)CC[C@@]45O)[C@@]3(C)CC2)[C@H](O)[C@H](O)[C@H]1O | – | 41.8 nM (active) |
| CC[C@@H]1[C@@H](C)O[C@@](O)([C@@H](C)[C@H](O)[C@H](C)[C@H]2OC(=O)C=CC=C[C@@H](C)[C@@H]([C@@H](C)[C@@H](O)[C@H](C)[C@@]3(O)C[C@H](O[C@H]4C[C@H](O)[C@H](O)[C@H](C)O4)[C@H](CC)[C@@H](C)O3)OC(=O)C=CC=C[C@@H]2C)C[C@H]1O[C@H]1C[C@H](O)[C@H](O)[C@H](C)O1 | – | 2640 nM (active) |
| CC[C@@]1(O)C(=O)OCc2c1cc1n(c2=O)Cc2cc3ccccc3nc2-1 | – | 20.9 nM (active) |
| C[C@@H]1[C@H](O)[C@@H](C)C=CC=CCCC=CC=CC=CC=C[C@H](O[C@H]2O[C@@H](C)[C@H](O)[C@@H](N)[C@@H]2O)CC2O[C@](O)(C[C@@H](O)[C@H](O)CC[C@@H](O)C[C@@H](O)C[C@@H](O)CC(=O)O[C@H]1C)C[C@H](O)[C@H]2C(=O)O | -7.79% | – |
| CC(C)[C@]12O[C@@H]1[C@@H]1O[C@]13[C@]1(O[C@H]1C[C@@H]1C4=C(CC[C@@]13C)C(=O)OC4)[C@H]2O | -41.9% | – |
| Cc1c(N)nc([C@H](CC(N)=O)NC[C@@H](N)C(N)=O)nc1C(=O)N[C@H](C(=O)N[C@@H](C)[C@H](O)[C@@H](C)C(=O)N[C@@H](C(=O)NCCc1nc(-c2nc(C(=O)NCCC[S+](C)C)cs2)cs1)[C@@H](C)O)C(O[C@H]1O[C@H](CO)[C@H](O)[C@@H](O)[C@@H]1O[C@H]1O[C@H](CO)[C@@H](O)[C@H](OC(N)=O)[C@H]1O)c1cnc[nH]1 (stereo partly specified) | – | 3720 nM (active) |
| C[C@]12COC(=O)C[C@@H]1CC[C@@H]1[C@H]2CC[C@@]2(C)[C@H]1CC[C@]2(C)O | -5.65% | – |
